Measured values taken from PubChem BioAssay (NCI).
The panel holds about 83,000 compounds, 20% with a hit somewhere; the sample as a whole holds those more often.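 The endpoint reported here, percent growth, reads 100 for growth as untreated, 0 for no net growth and -100 for all cells dead.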 Calls of active or inactive are those of the source. The calls were made as follows: active = growth percent below 10; inactive = the rest.

Key:
Experiment in all cases: NCI-60 one-dose screen, 48 h (100 = growth as untreated, 0 = no growth, -100 = all killed)
Settings in all cases: 10 µM unless noted
SK-MEL-2 melanoma = test system: SK-MEL-2 melanoma
EKVX NSCLC = test system: EKVX NSCLC
SN12C renal = test system: SN12C renal
UO-31 renal = test system: UO-31 renal
TK-10 renal = test system: TK-10 renal
ACHN renal = test system: ACHN renal
CAKI-1 renal = test system: CAKI-1 renal
A498 renal = test system: A498 renal
CCRF-CEM leukemia = test system: CCRF-CEM leukemia
MOLT-4 leukemia = test system: MOLT-4 leukemia

Measured: growth

O=C1/C(=C/c2ccc(Cl)cc2)COc2ccc(O)cc21
active: CCRF-CEM leukemia -5.84%
inactive: SK-MEL-2 melanoma 101% | EKVX NSCLC 95.5% | SN12C renal 69% | UO-31 renal 53.1% | TK-10 renal 100% | ACHN renal 80% | CAKI-1 renal 70.8% | A498 renal 100% | MOLT-4 leukemia 14.8%

Cc1nnc(NC(=O)c2nc(S(=O)(=O)Cc3ccc(F)cc3)ncc2Cl)s1
inactive: SK-MEL-2 melanoma 89.5% | EKVX NSCLC 90.5% | SN12C renal 64.7% | UO-31 renal 73.6% | TK-10 renal 79% | ACHN renal 96.5% | A498 renal 115% | MOLT-4 leukemia 11.3%
active: CAKI-1 renal -86.3% | CCRF-CEM leukemia -43.3%

CC1(C)CC[C@]2(C(=O)O)CC[C@]3(C)C(=CC[C@@H]4[C@@]5(C)C/C(=C/O)C(=O)C(C)(C)[C@@H]5CC[C@]43C)[C@@H]2C1
active: MOLT-4 leukemia 7.85%
inactive: SK-MEL-2 melanoma 104% | EKVX NSCLC 88.6% | SN12C renal 65.7% | UO-31 renal 57.7% | TK-10 renal 58.1% | ACHN renal 20% | CAKI-1 renal 48.6% | A498 renal 85.6% | CCRF-CEM leukemia 16.3%

C#CCOc1ccc2ncnc(Nc3cccc(NC(=O)C=C)c3)c2c1
inactive: SK-MEL-2 melanoma 70.8% | EKVX NSCLC 51.6% | SN12C renal 65.3% | UO-31 renal 41.3% | TK-10 renal 45.2% | ACHN renal 45.8% | CAKI-1 renal 45.5% | A498 renal 47.7% | CCRF-CEM leukemia 79.9% | MOLT-4 leukemia 60.6%

COP(=O)(OC)C(C)(C)CC(=O)CC(C#N)(C#N)C(C#N)C#N
active: CCRF-CEM leukemia -30.3%
inactive: SK-MEL-2 melanoma 118% | EKVX NSCLC 99.4% | SN12C renal 99.6% | UO-31 renal 85.1% | TK-10 renal 104% | ACHN renal 100% | CAKI-1 renal 96.4% | A498 renal 121% | MOLT-4 leukemia 104%

O=C1COCCN1c1ccc(Nc2nc(Cl)nc(OCc3cn(Cc4ccccc4)nn3)n2)cc1
inactive: SK-MEL-2 melanoma 85.6% | EKVX NSCLC 99.5% | SN12C renal 94.2% | UO-31 renal 73.6% | TK-10 renal 98.6% | ACHN renal 101% | CAKI-1 renal 84.4% | A498 renal 92.2% | CCRF-CEM leukemia 60% | MOLT-4 leukemia 62%

O=[N+]([O-])C1C(c2ccccc2)C12c1ccccc1-c1ccccc12 (stereo not given)
active: SK-MEL-2 melanoma -1.42% | A498 renal -12.8% | CCRF-CEM leukemia -12.1% | MOLT-4 leukemia -17.1%
inactive: EKVX NSCLC 77.9% | SN12C renal 23% | UO-31 renal 28.3% | TK-10 renal 23.2% | ACHN renal 29.6% | CAKI-1 renal 34.6%

C=C1C(=O)O[C@H]2[C@H]1CC/C(COC(=O)CSCCSCC(=O)OC/C1=C/CC[C@@]3(C)O[C@H]3[C@H]3OC(=O)C(=C)[C@@H]3CC1)=C\CC[C@@]1(C)O[C@@H]21
active: SN12C renal -10.4% | UO-31 renal 7.85% | ACHN renal 2.6% | CAKI-1 renal 9.17% | CCRF-CEM leukemia -41.5% | MOLT-4 leukemia -22.5%
inactive: SK-MEL-2 melanoma 70% | EKVX NSCLC 11% | TK-10 renal 16.6% | A498 renal 88.7%

N#Cc1nn(-c2cc(=O)[nH]c3ccc(Cl)cc23)c(N)c1C#N
active: CCRF-CEM leukemia -15.8% | MOLT-4 leukemia -3.91%
inactive: SK-MEL-2 melanoma 116% | EKVX NSCLC 94% | SN12C renal 104% | UO-31 renal 75.8% | TK-10 renal 105% | ACHN renal 92.7% | CAKI-1 renal 101% | A498 renal 116%

CCCCCCCCn1ccc2cc(NC(=O)CN3CCN(c4nc(C)cc(Cl)n4)CC3)ccc21
inactive: SK-MEL-2 melanoma 122% | EKVX NSCLC 93.6% | SN12C renal 99.5% | UO-31 renal 58.9% | TK-10 renal 108% | ACHN renal 98.1% | CAKI-1 renal 87.2% | A498 renal 109%
active: CCRF-CEM leukemia -34.6% | MOLT-4 leukemia 4.97%

O=C(O)/C(=C\c1ccc(Cl)cc1)c1ccc(Cl)cc1
inactive: SK-MEL-2 melanoma 90.3% | EKVX NSCLC 94.3% | SN12C renal 90.4% | UO-31 renal 77.7% | TK-10 renal 106% | ACHN renal 95.2% | CAKI-1 renal 70.8% | A498 renal 94.9% | CCRF-CEM leukemia 96.5% | MOLT-4 leukemia 50%

O=c1oc2c(cnc3ccccc32)cc1-c1ccsc1
inactive: SK-MEL-2 melanoma 106% | EKVX NSCLC 95% | SN12C renal 95.1% | UO-31 renal 79.3% | TK-10 renal 123% | ACHN renal 93.9% | CAKI-1 renal 84.5% | A498 renal 107% | CCRF-CEM leukemia 94.6% | MOLT-4 leukemia 96%

CCN1CC(=O)N(/N=C2\C(=O)Nc3ccccc32)C1=S
inactive: SK-MEL-2 melanoma 92.7% | EKVX NSCLC 80.8% | SN12C renal 86.1% | UO-31 renal 60.5% | TK-10 renal 105% | ACHN renal 76.9% | CAKI-1 renal 59% | A498 renal 82.4% | CCRF-CEM leukemia 102% | MOLT-4 leukemia 98%
